Screening results: PubChem, Broad Institute
Shown are actives, neighbours in structure and some others; about 2.4% of the full set was active somewhere.
C diff HTS – C. difficile growth inhibitors, primary screen, HTS | AID 1259249, 2017 | 0.25% of 86,000 active | growth activity, negative = inhibition, % at 16 µg/mL (by protocol) | Clostridium difficile clinical isolate growth, OD600, 24 h; hits give low values;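 active = mean growth activity at or below -80% and every replicate also at or below -80%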
Pf Dd2 inh – P. falciparum Dd2 growth inhibitors, primary screen, SYBR Green fluorescence, single dose replicates; 72 h; hits give low values; activity change, % at 10 µM; 2.3% of 94,000 active; AID 1159554, 2015; in the data active = activity change below about -80%
Large screens that a line does not name were inactive; ! = not confirmed by another sample.

COc1ccc(S(=O)(=O)Nc2ccc3c(c2)C(=O)N([C@H](C)CO)C[C@H](C)[C@@H](CN(C)C(=O)NC2CCCCC2)OCCCC[C@H](C)O3)cc1	none
Cc1ccccc1-c1ccc(C2[C@@H]3CN(C(=O)Nc4ccc(F)cc4)C[C@H]2N3)cc1 (some centres not stated)	none
Cc1ccc(S(=O)(=O)N(C)C[C@H]2Oc3ccc(NC(=O)CCCCCC(=O)Nc4ccccc4N)cc3CC(=O)N([C@H](C)CO)C[C@H]2C)cc1	none
COc1ccc2c3c([nH]c2c1)[C@H](CO)N(Cc1ccccc1)CC31CCN(CC2CC2)CC1	Pf Dd2 inh -93
C[C@@H]1CN([C@@H](C)CO)C(=O)c2cc(NC(=O)c3ccncc3)ccc2O[C@H]1CN(C)Cc1ccncc1	none
C[C@H]1CN([C@@H](C)CO)C(=O)Cc2cc(NC(=O)Nc3ccc(C(F)(F)F)cc3)ccc2O[C@H]1CN(C)CC1CCCCC1	none
C[C@@H]1CN([C@@H](C)CO)C(=O)c2cccc(NC(=O)C3CCCCC3)c2O[C@@H]1CN(C)Cc1ccc(C(=O)Nc2ccccc2N)cc1	Pf Dd2 inh -85
C[C@@H]1CCCCO[C@H](CN(C)C(=O)Nc2ccc(C(F)(F)F)cc2)[C@H](C)CN([C@H](C)CO)C(=O)c2cc(NS(=O)(=O)c3ccccc3)ccc2O1	Pf Dd2 inh -86.3
C[C@H]1CN([C@@H](C)CO)C(=O)c2cc(C#CCN(C)C)cnc2O[C@@H]1CN(C)Cc1cccc(F)c1	none
C[C@@H]1CN([C@@H](C)CO)C(=O)c2cc(NC(=O)Nc3ccccc3)ccc2O[C@@H](C)CCCCO[C@@H]1CN(C)S(=O)(=O)c1ccc(Cl)cc1	Pf Dd2 inh -87 (no result: C diff HTS)
CS(=O)(=O)N1[C@H](C#N)[C@H](c2ccccc2-c2ccccc2)[C@@H]1CO	none
C[C@@H]1CN([C@@H](C)CO)C(=O)c2cccc(NC(=O)Nc3ccc(C(F)(F)F)cc3)c2O[C@H]1CN(C)C(=O)Nc1cccc2ccccc12	Pf Dd2 inh -88
NCC[C@@H]1CC[C@@H](NS(=O)(=O)Cc2ccccc2)[C@H](CO)O1	none (no result: C diff HTS)
C[C@H](CO)N1C[C@H](C)[C@H](CN(C)C(=O)Nc2cccc3ccccc23)Oc2c(NC(=O)Nc3ccc(C(F)(F)F)cc3)cccc2C1=O	none
C[C@H](CO)N1C[C@H](C)[C@@H](CN(C)CC2CCCCC2)OCCCC[C@H](C)Oc2ccc(NC(=O)Nc3ccc(C(F)(F)F)cc3)cc2C1=O	none
Cc1ccc(S(=O)(=O)N(C)C[C@@H]2Oc3c(NC(=O)Nc4ccccc4)cccc3C(=O)N([C@H](C)CO)C[C@@H]2C)cc1	none
CO[C@H](CN(C)C(=O)c1cc(Cl)cc(Cl)c1)[C@@H](C)CN(C(=O)Nc1ccc(F)cc1)[C@H](C)CO	none (no result: C diff HTS)
C[C@@H]1CN([C@@H](C)CO)C(=O)Cc2cc(NC(=O)CCCCCC(=O)Nc3ccccc3N)ccc2O[C@@H]1CN(C)S(=O)(=O)c1ccc(Cl)cc1	none (no result: C diff HTS)
O=C(Nc1ccc2c(c1)OCO2)N1[C@@H]2CNC[C@H]1C2c1ccc(/C=C/c2ccccc2)cc1 (some centres not stated)	none
C[C@@H]1CN([C@@H](C)CO)C(=O)c2cc(C#CCc3ccccc3)cnc2O[C@H]1CN(C)CC1CCOCC1	none
C[C@@H]1CN([C@@H](C)CO)C(=O)c2cc(NC(=O)CCCN(C)C)ccc2O[C@@H](C)CCCCO[C@@H]1CN(C)Cc1ccc(C(F)(F)F)cc1	none
O=C1CN(S(=O)(=O)Cc2ccccc2)C[C@@H]2[C@@H](c3ccc(C#Cc4cccnc4)cc3)[C@H](CO)N12	none
C[C@@H]1CN([C@@H](C)CO)C(=O)c2cc(NC(=O)Cn3cnnn3)ccc2O[C@@H]1CN(C)C	none
C[C@@H]1CN([C@@H](C)CO)C(=O)c2cccc(NC(=O)Nc3ccc(C(F)(F)F)cc3)c2O[C@H]1CN(C)Cc1ccc(C(F)(F)F)cc1	none
COc1ccc(CN(C)C[C@@H]2Oc3c(NC(=O)CCCCCC(=O)Nc4ccccc4N)cccc3C(=O)N([C@H](C)CO)C[C@H]2C)cc1	Pf Dd2 inh -89.9
COc1ccc2c3c([nH]c2c1)[C@@H](CO)N(Cc1cccc(F)c1)CC31CN(C(C)=O)C1	Pf Dd2 inh -85
C[C@@H]1CN([C@H](C)CO)C(=O)c2ccccc2-c2ccccc2CO[C@H]1CN(C)S(=O)(=O)c1ccc(Cl)cc1	none
O=C(Nc1ccc2c(c1)OCO2)N1C[C@@H]2N[C@H](C1)C2c1ccc(C=Cc2ccccc2)cc1 (some centres not stated)	C diff HTS -99!
Cc1ccc(S(=O)(=O)N(C)C[C@H]2OCCCC[C@H](C)Oc3ccc(NC(=O)Nc4ccc(F)cc4)cc3C(=O)N([C@H](C)CO)C[C@@H]2C)cc1	none (no result: C diff HTS)
CO[C@@H]1CN(C)C(=O)c2ccc(NC(C)=O)cc2OC[C@H](C)N(C(=O)CC2CC2)C[C@H]1C	none (no result: C diff HTS)
CC(C)NC(=O)Nc1ccc2c(c1)CC(=O)N([C@@H](C)CO)C[C@H](C)[C@H](CN(C)S(=O)(=O)c1cccs1)O2	none
Cc1ccc(S(=O)(=O)Nc2ccc3c(c2)C(=O)N([C@@H](C)CO)C[C@H](C)[C@@H](CN(C)C(=O)Nc2ccc(C(F)(F)F)cc2)OCCCC[C@H](C)O3)cc1	Pf Dd2 inh -81.6
C[C@@H]1CN([C@H](C)CO)C(=O)c2cc(NC(=O)C3CCCCC3)ccc2O[C@@H](C)CCCCO[C@@H]1CN(C)S(=O)(=O)c1ccc(F)cc1	Pf Dd2 inh -82.4
CN1C(=O)c2cc(NC(=O)c3cccc(F)c3)ccc2OC[C@@H]2O[C@@H](CC(=O)NCc3ccccc3)CC[C@H]21	none
C[C@@H]1CN([C@@H](C)CO)C(=O)Cc2cc(NS(=O)(=O)c3ccccc3)ccc2O[C@H]1CN(C)Cc1ccc(C(=O)Nc2ccccc2N)cc1	none
CN(C)CC(=O)N[C@@H]1CC[C@H](CCNC(=O)C2CCCC2)O[C@@H]1CO	none
COc1ccc(S(=O)(=O)Nc2ccc3c(c2)CC(=O)N([C@@H](C)CO)C[C@@H](C)[C@@H](CN(C)Cc2ccc(C(=O)O)cc2)O3)cc1	none
C[C@H](CO)N1C[C@H](C)[C@H](CN(C)Cc2ccc(C(=O)Nc3ccccc3N)cc2)Oc2c(NC(=O)c3nc4ccccc4s3)cccc2C1=O	Pf Dd2 inh -93 (no result: C diff HTS)
Cc1ccc(S(=O)(=O)N[C@@H]2CC[C@H](CCNC(=O)C3CC3)O[C@H]2CO)cc1	none (no result: Pf Dd2 inh)
C[C@H](CO)N1C[C@H](C)[C@H](CN(C)Cc2ccc(Oc3ccccc3)cc2)Oc2ccc(NC(=O)Nc3ccc(C(F)(F)F)cc3)cc2C1=O	Pf Dd2 inh -88.3 (no result: C diff HTS)
C[C@H]1CN([C@@H](C)CO)C(=O)c2cc(NC(=O)Nc3ccc(C(F)(F)F)cc3)ccc2O[C@H]1CN(C)C(=O)Nc1cccc2ccccc12	none
C[C@@H]1CCCCO[C@@H](CN(C)S(=O)(=O)c2ccccc2)[C@H](C)CN([C@H](C)CO)C(=O)c2cc(NC(=O)Nc3ccccc3)ccc2O1	none (no result: C diff HTS)
CC(C)NC(=O)Nc1cccc2c1O[C@H](CN(C)C(=O)Nc1ccc(C(F)(F)F)cc1)[C@@H](C)CN([C@H](C)CO)C2=O	none
COc1ccccc1NC(=O)N1C[C@@H]2[C@H](c3ccccc31)[C@@H](CO)N2C(=O)C1CC1	none
CNC[C@H]1OCCCC[C@H](C)Oc2ccc(NC(=O)NC3CCCCC3)cc2C(=O)N([C@@H](C)CO)C[C@@H]1C	none
Cc1noc(C)c1S(=O)(=O)Nc1ccc2c(c1)C(=O)N([C@H](C)CO)C[C@H](C)[C@H](CN(C)C(=O)Nc1ccccc1)OCCCC[C@H](C)O2	none
COc1cccc(CN2CC3(CCN(CC4CC4)CC3)c3c([nH]c4cc(OC)ccc34)[C@H]2CO)c1	Pf Dd2 inh -92
